From PubChem BioAssay AID652054 (National Center for Advancing Translational Sciences (NCATS), 2013)
About 9,100 (2.5%) of roughly 360,000 compounds were called active. Another 4% or so got no clear call; they are omitted. Rule as the data show it: active = max response below about -50%; inconclusive = no clear call, values can overlap the other calls; inactive = above that. The list comes from a sample in which actives are over-represented; it also holds similar structures and randomly drawn compounds.

Target: D(3) dopamine receptor (Homo sapiens) (UniProt P35462)
Sequence (P35462 whole entry, looked up): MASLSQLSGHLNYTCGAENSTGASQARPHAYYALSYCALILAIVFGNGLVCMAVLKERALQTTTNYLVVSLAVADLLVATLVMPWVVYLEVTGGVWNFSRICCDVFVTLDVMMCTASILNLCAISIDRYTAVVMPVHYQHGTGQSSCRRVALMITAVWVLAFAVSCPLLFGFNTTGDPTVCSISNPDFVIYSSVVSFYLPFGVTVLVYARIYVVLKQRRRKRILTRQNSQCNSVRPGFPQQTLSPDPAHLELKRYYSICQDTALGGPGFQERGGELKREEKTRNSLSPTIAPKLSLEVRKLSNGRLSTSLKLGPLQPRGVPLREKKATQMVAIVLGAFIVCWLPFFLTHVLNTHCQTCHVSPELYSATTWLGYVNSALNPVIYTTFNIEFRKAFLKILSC
Experiment: qHTS of D3 Dopamine Receptor Antagonist: qHTS
Conditions: D3R cells, DiscoveRx beta-arrestin luminescence, antagonist mode; hits give low values
Summary of the method: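 Cells expressing the human receptor were seeded at 1500 cells/well, incubated overnight at 37 degrees C in 5% CO2, then exposed to library compounds with dopamine controls for 90 minutes at 37 degrees C before luminescent detection.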
% is scaled to controls: 0 for no effect and ±100 for the full control effect.

Max response, negative = inhibition, active:
CC1CC2=C(CC1/C=N/NC(N)=S)C(C)(C)CCC2 (centres undefined) -76.3%
Cc1ccc(S(=O)(=O)N(CCCN(C)C)Cc2ccc3c(c2)OCO3)cc1 -51.8%
CCC(=O)c1ccc(OCC(O)CN2CC(C)OC(C)C2)cc1 (centres undefined) -54.2%
COc1ccc(/C=C(/NC(=O)c2ccc(C)cc2)c2nc3ccccc3[nH]2)cc1OC -65.3%
O=c1[nH][nH]c(C(F)(F)F)c1C=NCc1ccccc1Cl -70.6%
CCOc1ccc(NS(=O)(=O)c2ccc(C(=O)NCC3CCCO3)cc2)cc1 (centres undefined) -69.2%
COc1ccc(S(=O)(=O)N2CCOCC2)c(C)c1C -69.1%
CCOC(=O)NCc1ccc2c(c1)OCO2 -52.8%
CCc1ccc(NC(=O)CN2CCC(C(=O)c3ccc(OC)cc3)CC2)cc1 -50.9%
COc1cc(OC)c2ccc(=O)oc2c1C(CCN1CCN(c2ccccc2)CC1)c1ccc2c(c1)OCO2 (centres undefined) -81.3%
Cc1ccc(-c2nc(CSCC(=O)NC3CCN(Cc4ccccc4)CC3)c(C)o2)cc1 -76.3%
Cc1nc2c(OCc3ccc(Cl)cc3Cl)cccn2c1N(C)CC1CC1 -58.1%

Max response, negative = inhibition, inactive:
CC1(Cc2ccccc2C#N)C(=O)Nc2ccc(-c3ccc4[nH]ccc4c3)cc21 (centres undefined) -15.9%
C[C@H]1Cn2cnc(C(=O)N[C@H](C)c3ccccc3)c2C(=O)N1 -3.02%
COc1ccc([C@H]2N[C@]3(CCCN(Cc4ccco4)C3=O)[C@H]3C(=O)N(C)C(=O)[C@@H]23)cc1 -22%
CC1CCN(CCC(=O)Nc2ccccc2)CC1 -0.851%
Cc1cc(C(=O)NC2CC(C)(C)Cc3c2cnn3-c2ccccc2)n[nH]1 (centres undefined) -0.849%
Cn1c(NCc2cccnc2)nc2cc(-c3ccc(F)cc3)sc2c1=O 0%
CC(C)NS(=O)(=O)c1ccc(NC(=O)c2cccnc2)cc1 0%
Cc1ccc(C(=O)NC(=S)Nc2ccc3[nH]c(=O)[nH]c3c2)cc1C -9.59%
NC(Cc1ccccc1)c1csc(Nc2cc(Oc3ccccc3)ncn2)n1 (centres undefined) 9.45%
N#Cc1ccc(-c2ccc3nccn3c2)cc1 21.2%
Cc1cccc(C)c1OCCN1CCOCC1 21.2%
O=C(NCc1ccc(F)cc1)c1cc(C2CCCCN2C(=O)c2cccs2)on1 (centres undefined) 12.8%
OC(c1ccc(Cl)c(F)c1)c1ncc(-c2ccccc2Cl)[nH]1 (centres undefined) -18%
OC[C@@H]1CN(Cc2ccc(Cl)cc2)C[C@H](n2cnc3c(NCc4ccncc4)ncnc32)O1 17.2%
COc1cc2c(cc1OC)CN(CC(=O)Nc1ccc(F)cc1)CC2 -16.8%
COc1cc(NS(=O)(=O)c2ccc3ccccc3c2)c2ncccc2c1 -25.7%
Cc1nnc(NC(=O)CCCOc2ccccc2)s1 14.4%
O=C(NNS(=O)(=O)Cc1ccccc1)c1ccc([N+](=O)[O-])cc1 -19%
COc1ccc(C(O)c2nc(-c3ccc4c(c3)OCO4)cs2)cc1 (centres undefined) 4.32%
C#CCNC(=O)C[C@@H]1C[C@@]2(C(=O)OCC)CCCC=C2N(Cc2ccco2)C1=O 5.5%
Cn1c(C(=O)N2CCC(C(N)=O)CC2)cc2c(=O)n(C)c3ccccc3c21 0%
N#Cc1c(-c2cccs2)nc(SCC(=O)c2ccc(Br)cc2)[nH]c1=O 4.64%
COc1ccc(NC(=O)CCCC2CCCCC2)c(OC)c1 11.6%
O=C(COc1ccc(Cl)cc1)NCCC1=CCCCC1 -11.2%
CC1(C(=O)Nc2ccc3c(c2)OCCO3)CCN1C(=O)Cc1cc(F)ccc1F (centres undefined) 26.4%
COCCSc1nnc(NC(=O)CCS(=O)(=O)Cc2ccccc2)s1 0.795%
COc1ccc(C(=O)NC(=O)CSc2nnc(-c3ccco3)n2-c2ccccc2)cc1 -3.83%
CC(=NNC(=S)N1CCCCCC1)c1ccccn1 18.7%
COc1ccc(C(=O)N2CCCCC2c2cc(C(=O)Nc3ccccc3)no2)cc1 (centres undefined) -19.9%
COc1ccccc1C(=O)NCCC(=O)NC1=NCCS1 0%
O=C(COC(=O)CCc1c[nH]c2ccccc12)Nc1cccc(Cl)c1 -6.82%
CC(C)C[C@H]1CNC(=O)C(=O)N1C[C@H]1CCCN1C[C@H](Cc1ccc(O)cc1)N1C[C@H](CC(C)C)N(CC2CCCCCC2)C(=O)C1=O 30.9%
c1ccc2c(c1)nnn2-c1ccncc1 -16.5%
O=C(CN1CCCCC1)Nc1ccccc1C(=O)NC1CC1 18.3%
CCc1cccc(C)c1NC(=O)COC(=O)CC1CCCC1 -10.7%
COc1ccc(C(=O)NC2=NCCS2)c(OC)c1 5.28%
O=S1(=O)CCN(Cc2ccccc2)CC1 -8.1%
COc1ccc(NC(=O)c2ccc(C#CC(C)(C)O)cc2)cc1 -1.8%
CC(=O)Nc1ccc(CN2CCN(Cc3ccc(F)c(F)c3)C(CCO)C2)cc1 (centres undefined) 7.18%
COc1ccccc1Cc1c(-c2ccc(Cl)cc2)nc2c3ccccc3ccn12 7.3%
COc1ccc(-c2cc(NC=O)c3ncc(-c4cc(OC)c(OC)c(OC)c4)n3c2)c(OC)c1 36.6%
N=c1c2c3c(sc2ncn1CCCN1CCOCC1)CCCCC3 8.56%
